# Assay results: PubChem BioAssay (Tox21)
# Records with an inconclusive call do not appear. A number with no mark means an inactive call. Calls come from the whole dose curve; as a rule, active = well fitted cell-killing curve with a large enough effect in the repeat runs; inconclusive = weak or mixed curves, or effect the other way; inactive = no such curve, though single readings can be large or run the other way.
# Test: qHTS assay to identify small molecule antagonists of the retinoid-related orphan receptor gamma (ROR-gamma) signaling pathway - cell viability counter screen (AID 1159520); note: nearly all actives have a fitted effect of over 50% in size
# Details: Tet-on RORgamma CHO cells viability, ATP luminescence, 16 h; series mostly up to 92.4 µM; activity, negative = cytotoxicity: at the top concentration
# Text: U.S. Tox21 Program National Center for Advancing Translational Sciences [NCATS] NIH Chemical Genomics Center [NCGC] U.S. Environmental Protection Agency [EPA] National Institutes of Environmental Health Sciences [NIEHS] National Toxicology Program [NTP] U.S. Food and Drug Administration [FDA] Tox21 Assay Overview: Nuclear steroid hormone receptors are involved in many biological processes including inflammatory responses, cell proliferation, and apoptosis. Environmental factors or compounds disrupting these nuclear receptor pathways and gene expression may promote susceptibility to immunotoxicants and autoimmune diseases. One important group of these expression factors are the retinoid-related orphan receptors. To assess compounds that may interfere with the retinoid-related orphan receptor gamma (ROR-gamma) transcription factor, a cell-based luciferase assay was used. The CHO cell-based assay utilizes a TET-inducible ROR expression factor and ROR response element-LUC reporter gene. Reporter gene activity was induced using Doxycycline Hyclate and measured after 16 hr incubation. Tet-on ROR gamma CHO cells were used to screen against the Tox21 10K compound library for cytotoxicity by measuring the viability of the cells based on the quantitation of the ATP.
# Tox21 Assay Protocol Summary: Tet-on ROR gamma CHO cells were dispensed at 1,000 cells in 4 uL of culture medium per well into white wall/solid bottom 1536-well plates using a Multidrop Combi (Thermo Scientific, Waltham, MA) dispenser. Following incubation at 37 C and 5% CO2 for 4 hr, 23 nL of compounds dissolved in DMSO, positive controls or DMSO only were transferred by a Pintool station (Kalypsys, San Diego, CA) and after 2 hr incubation at 37 C, one ul of 1 uM (final concentration) of Doxycycline Hyclate was added to all the wells by using a Flying Reagent Dispenser (FRD) (Aurora Discovery, San Diego, CA). After 16 hr incubation at 37 C and 5% CO2, 5 uL of CellTiter-Glo reagent (Promega Corporation, Madison, WI) was added to each assay plate using FRD. After 30 min incubation at room temperature, luminescence was quantified on a ViewLux plate reader (Perkin Elmer, Waltham, MA).
# % is set by controls: 0 for no effect and ±100 for the full control effect.
row,SMILES,"activity, negative = cytotoxicity"
1,O=C(O)CCc1nc2ccccc2[nH]1,0.619% [at 42.5 µM]
2,Sc1nc(S)nc(S)n1,0.989% [at 42.5 µM]
3,OCCc1ccncc1,-5.16%
4,C(/C=C/C=C/Nc1ccccc1)=Nc1ccccc1,-5.58%
5,Nc1nc(Cl)nc2c1ncn2[C@H]1C[C@H](O)[C@@H](CO)O1,5.97%
6,CC(C)CC(C)(C)C,7.33%
7,Cc1cc(N)n(-c2ccccc2)n1,4.21%
8,CC(C)(C)NCC(O)COc1ccc(NC(=O)NC2CCCCC2)cc1 (stereo not given),0.525% [at 42.5 µM]
9,Cc1ccc2ccccc2c1[N+](=O)[O-],-1.96%
10,C[C@@H](O)[C@H]1C(=O)N2C(C(=O)O)=C(S[C@@H]3CN[C@H](CNS(N)(=O)=O)C3)[C@H](C)[C@H]12,1.07% [at 42.5 µM]
11,CC(O)CN (stereo not given),4.82%
12,CCC(=O)O[C@@H]1C[C@H]2CC[C@]1(C)C2(C)C,1.31%
13,C[C@H](CN1CCCC1)C(=O)c1ccc(C(F)(F)F)cc1,1.12% [at 42.5 µM]
14,CC(=O)c1ccc(Cl)c(Cl)c1Cl,6.47%
15,CCCCCCCCS,1.1%
16,O=C(O)c1cccc(C(=O)O)c1C(=O)O,4.41%
17,Clc1nc2ccccc2nc1Cl,-11%
18,CC(C)Cc1nccs1,-1.93%
19,C1=COCCC1,2.14%
20,COc1ccc(C(=O)c2ccc(C)cc2)c(O)c1,-6.01%

row,SMILES,"activity, negative = cytotoxicity"
1,O=C1OC(=O)C2CC=CCC12 (stereo not given),12.5%
2,CCCCCCCCC(=O)OCC(C)OC(=O)CCCCCCCC (stereo not given),-9.49%
3,COC(=O)/C=C/C(C)=C\C=C\C(C)=C\C=C\C=C(C)\C=C\C=C(C)\C=C\C(=O)O,-9.69%
4,CC(CN=Cc1ccccc1O)N=Cc1ccccc1O (stereo not given),-4.65%
5,NC(=O)c1ccccc1,5.67%
6,COc1ccc(/C=C/c2cc(OC)cc(=O)o2)cc1,-9.02% [at 42.5 µM]
7,CC(C)CCCCCOC(=O)CS,5.51%
8,C=C(C)C(=O)OCCCCCCCCCCOC(=O)C(=C)C,-12.2%
9,C=Cc1ccc(C=C)cc1,1.46%
10,CC1=CC(=C(c2ccc(N)cc2)c2ccc(N)cc2)C=CC1=N,-12.6% [at 8.39 µM]
11,c1ccc(-c2ccc(-c3ccccc3)cc2)cc1,4.58% [at 19 µM]
12,CC(C)=CCCC(C)C=O (stereo not given),0.75%
13,CCCCCCCCCC(C)C=O (stereo not given),3.6%
14,O=C1c2ccccc2C(=O)c2c1ccc(O)c2O,-14.6% [at 42.5 µM]
15,O=C(C1CCCCC1)N1CC(=O)N2CCCc3ccccc3C2C1 (stereo not given),-1.19% [at 42.5 µM]
16,CC1=C(C)C(=O)C(CCCCC#CCCCC#CCO)=C(C)C1=O,-9.23% [at 42.5 µM]
17,CC(CC(C#N)(c1ccccc1)C(C)C)N(C)C (stereo not given),0.845% [at 42.5 µM]
18,C=C[Si]1(C)O[Si](C)(C=C)O[Si](C)(C=C)O[Si](C)(C=C)O1 (stereo not given),2.49%
19,CC1(C)[C@@H]2CC[C@]3(C2)[C@@H]1C(=O)CCC3(C)C,-15.2%
20,CCCCOC(=O)C(C)Oc1ccc(Oc2ccc(C(F)(F)F)cn2)cc1 (stereo not given),-0.645%
